Data reported in publication PMC5540273 (PLoS ONE, 2017).

What was measured:
Details in all cases: concentration: 1 μM,replicates: in singlicate; n = 1
MTOR = system: MTOR
MUSK = system: MUSK
MYLK2 = system: MYLK2
MYLK4 = system: MYLK4
MYLK = system: MYLK
MYO3A = system: MYO3A
MYO3B = system: MYO3B
NDR1 = system: T1, NDR1
T1 construct: gene STK38

NDR2 = system: NDR2
NEK10 = system: NEK10
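Also: KINOMEscan kinase panel screen.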

SMILES	%Inh (MTOR) [%]	%Inh (MUSK) [%]	%Inh (MYLK2) [%]	%Inh (MYLK4) [%]	%Inh (MYLK) [%]	%Inh (MYO3A) [%]	%Inh (MYO3B) [%]	%Inh (NDR1) [%]	%Inh (NDR2) [%]	%Inh (NEK10) [%]
CNC(=O)c1ccccc1Nc1nc(Nc2cccc(CS(C)(=O)=O)c2)ncc1C.O=CO [GSK1520489]	2	69	18	99.8	30	28	0	92.2	80	14
CC(=O)c1c(-c2ccncc2)[nH]c(-c2ccncc2)c1C [GW493036]	0	8	4	7	4	42	0	19	0	0
CC(C)S(=O)(=O)N1CCN(Cc2ccc3c(c2)nc(NC(=O)c2ccsc2)n3C[C@H](O)c2ccccc2)CC1 [GW635815]	14	27	15	0	16	8	0	35	24	2
O=c1[nH]cc(-c2ccc(O)cc2)c2sc(-c3ccncc3)cc12 [GSK1033723]	18	0	33	44	26	0	0	38	8	12
CC(=O)Nc1nc2cnc(Nc3cc(NC(=O)c4cccc(CC(C)(C)C#N)c4)ccc3C)nc2s1	14	2	0	14	42	25	0	0	13	0
Cn1ccc2ncnc(Oc3ccc(NC(=O)Nc4cccc(C(F)(F)F)c4)c(Cl)c3)c21	33	94.6	21	5	3	0	22	17	0	0
Cc1ccc(Nc2ccnc(Nc3ccc4c(c3)CS(=O)(=O)C4)n2)cc1O.Cl [GW579362]	30	53	32	87	27	15	0	28	0	16
c1ccc(Oc2ccc(Nc3ccnc4ccc(-c5ccccn5)cc34)cc2)cc1 [GW407034]	15	15	12	4	14	10	0	0	0	2
Cn1cc(-c2cccc3c(N)c(C(N)=O)nnc23)cn1	0	3	0	81	33	15	23	8	23	48
CS(=O)c1ccc(-c2coc3ccc(-c4n[nH]c(=O)o4)cc23)cc1 (stereo not shown)	17	0	20	24	41	0	0	2	22	56
C[C@@H]1CCN(C(=O)N2CCCC2)C[C@@H]1N(C)c1ncnc2[nH]ccc12	8	0	5	3	2	1	0	4	0	30
Cn1ccc2ncnc(Oc3ccc(NC(=O)Nc4cccc(C(F)(F)F)c4)c(F)c3)c21	10	99.4	0	7	19	8	49	10	8	7
O=C(Nc1cccc(C(F)(F)F)c1)c1cccc(Oc2ccc3nccn3n2)c1	0	12	0	0	6	0	0	80	0	0
Cn1ccc2ncnc(Oc3ccc(NC(=O)Nc4ccnc(C(F)(F)F)c4)c(Cl)c3)c21	25	42	0	0	0	0	0	0	2	0
CC(C(=O)NC1CCN(c2ccnc(Nc3ccc(F)cc3)n2)C1)c1ccc(Cl)cc1 (stereo not shown) [GSK1379713]	17	6	3	0	0	0	0	15	0	0
COc1ccc(Nc2nccc(N3CCC(NC(=O)c4cccc(C#N)c4)C3)n2)cc1 (stereo not shown) [GSK1379730]	10	5	0	0	0	0	0	0	0	28
